Biological target: NEFH
Assay: pooled miR-30 sensor sort-seq; sequence = guide strand
Details: shRNA

Row | Sequence | sensor-assay potency score (higher = more potent)
1 | TATCTCTATATCCAGAGCCATC | -1.97
2 | TAAGCTATCATAATTGTCCATC | -0.916
3 | TTTTTTCTTATCTTCAGCCTCT | 0.587
4 | TTCAACTTTGGATTCTTTGGGC | 0.436

Biological target: NEIL1
Assay: as above
Details: shRNA

Row | Sequence | sensor-assay potency score (higher = more potent)
5 | TGGGATGTCAGCCTTGACCTTC | -1.09
6 | ATGTCAGCCTTGACCTTCCGGG | -0.984
7 | TGAACTGCTGGTACTCCTGCAA | -0.0198
8 | TTGGTCCTTATCTTCTGGCTCA | -0.526
9 | TCTGTCCTCAGGACTCAGCTGT | -0.0425
10 | TACTCCTGCAAGACACAGGGCC | -0.384
11 | TTTCGTAGCACACTCTCCCTGA | 0.529
12 | TTCTTTTTGCGGGACTTGCGCC | -1.12
13 | TATCTTCTGGCTCAGGGTCAGC | -1.69
14 | TCTTAGGAAGGTCTCTCTTTGC | -1.22
15 | TTGCAGTCCTCTTAGGAAGGTC | -0.51
16 | TGAGTGACATAGCTCCAGCAGG | -1.15

Biological target: NEK11
Assay: as above
Details: shRNA

Row | Sequence | sensor-assay potency score (higher = more potent)
17 | TTCGCTAGCATTCTGATGCCTT | 0.204
18 | TAAGTCTCGATGAAGTATCCTC | -0.275
19 | TTTTGTTGAAGCACGTATCTTC | 0.706
20 | TATATGAGCAGCCTCCTTCTGA | -0.668
21 | TTAGAAGTCGAGAAACTCCAAA | -0.797
22 | TTAGGTTCTGTAGCTGCTCATC | -0.837
23 | ATGGAGTACATCAACACTCAGC | -1.37
24 | TACATCAACACTCAGCTGCTGA | -0.0516
25 | TTCTCTGGTCTTTCTAACGCTA | -0.53
26 | TTTTCTGTACTTCTGACAGTGC | -0.562
27 | TTTGTGTCTAGAGAAGTGCAAC | -1.07
28 | TTCCTGAATTTTATCGTCCAGA | -0.793

Biological target: NEK7
Assay: as above
Details: shRNA

Row | Sequence | sensor-assay potency score (higher = more potent)
29 | TCTATCTTCTTACACAGTGAGT | -1.04
30 | TAGTTCATTATCTTCAATGAAT | -1.2
31 | TAGGTCGCCAGCATCTGCTAGT | -0.288
32 | TTAGCTGGTTTTATATCTCTAT | -0.684
33 | TCTCATATAGTAGACAGCCAAG | -1.88
34 | TTAAAATGCTTGATCATTCTGG | 0.745
35 | TTGAGCTGAAAAACCGGCCAAG | -1.05
36 | TTTTCATGTATTCTCTCTGGAG | -0.779
37 | TAATGAACACATTAGCTGGTTT | -0.362
38 | TAAACATAGGTGACGTCTGGTC | -1.09
39 | TAAACTTCACTAAATTGTCCGC | -0.329
40 | TATATCTCTATGCATGACTCTT | -0.469

Reference: the OligoGym collection
